Assay results: PubChem BioAssay AID651957 (The Scripps Research Institute Molecular Screening Center, 2012)
Among all 370,000 compounds or so, about 620 (0.17%) were called active. The sample holds actives, similar compounds and a random draw of the others, so the mix is not that of the screen. A number with no mark means an inactive call.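 How the source made its calls: active means inhibition above the mean inhibition of all tested compounds plus 3 SD, set per campaign (cut at about 52% in these data); inactive means the rest.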

Biological target: Nuclear receptor coactivator 2 (Homo sapiens) (UniProt Q15596)
Sequence (Q15596 whole entry, looked up, the tested form may be a part): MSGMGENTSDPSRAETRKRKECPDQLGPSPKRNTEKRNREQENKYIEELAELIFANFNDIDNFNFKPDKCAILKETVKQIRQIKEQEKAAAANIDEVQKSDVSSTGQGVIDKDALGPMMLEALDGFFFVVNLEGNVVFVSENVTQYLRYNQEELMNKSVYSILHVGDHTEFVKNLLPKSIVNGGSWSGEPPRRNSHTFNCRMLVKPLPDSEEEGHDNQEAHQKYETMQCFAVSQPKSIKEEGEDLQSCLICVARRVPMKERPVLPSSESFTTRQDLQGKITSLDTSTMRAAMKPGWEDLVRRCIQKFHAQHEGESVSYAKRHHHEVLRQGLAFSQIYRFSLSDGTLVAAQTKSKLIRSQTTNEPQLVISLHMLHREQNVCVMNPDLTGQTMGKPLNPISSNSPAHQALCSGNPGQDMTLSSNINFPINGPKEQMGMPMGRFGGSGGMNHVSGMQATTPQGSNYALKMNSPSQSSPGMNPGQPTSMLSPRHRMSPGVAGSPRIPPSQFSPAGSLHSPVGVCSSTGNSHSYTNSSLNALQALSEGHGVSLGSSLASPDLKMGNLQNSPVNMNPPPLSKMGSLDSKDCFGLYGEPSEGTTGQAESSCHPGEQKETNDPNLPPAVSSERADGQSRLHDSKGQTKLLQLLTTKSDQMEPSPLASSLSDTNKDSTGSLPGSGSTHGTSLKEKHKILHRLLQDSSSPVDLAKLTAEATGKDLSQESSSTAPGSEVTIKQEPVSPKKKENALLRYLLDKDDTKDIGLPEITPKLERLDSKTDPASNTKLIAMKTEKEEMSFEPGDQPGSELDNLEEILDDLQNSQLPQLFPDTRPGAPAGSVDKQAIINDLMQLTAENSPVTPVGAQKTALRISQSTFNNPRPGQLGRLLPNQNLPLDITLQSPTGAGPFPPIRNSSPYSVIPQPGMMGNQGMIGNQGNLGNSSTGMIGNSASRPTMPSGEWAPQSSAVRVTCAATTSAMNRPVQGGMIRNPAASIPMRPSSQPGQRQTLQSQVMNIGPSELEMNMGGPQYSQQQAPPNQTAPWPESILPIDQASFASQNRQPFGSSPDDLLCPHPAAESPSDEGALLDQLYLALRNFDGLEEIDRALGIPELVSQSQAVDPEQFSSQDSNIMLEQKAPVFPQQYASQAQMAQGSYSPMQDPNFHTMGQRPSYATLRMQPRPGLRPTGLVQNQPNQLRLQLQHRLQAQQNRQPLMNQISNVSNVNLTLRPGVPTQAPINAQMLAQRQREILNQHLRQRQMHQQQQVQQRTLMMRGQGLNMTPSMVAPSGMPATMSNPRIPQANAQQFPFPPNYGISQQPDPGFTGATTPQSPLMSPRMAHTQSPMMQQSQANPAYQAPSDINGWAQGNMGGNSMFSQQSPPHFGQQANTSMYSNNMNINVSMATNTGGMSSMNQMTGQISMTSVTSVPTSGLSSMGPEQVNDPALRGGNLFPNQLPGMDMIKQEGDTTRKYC
Assay: decrease of SRC2 fusion reporter luminescence – cell-based, SRC2 inhibitor project, primary screen (AID 651957);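 further: 0% = DMSO treated cells and 100% = cells given Gossypol at 36 µM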
Conditions: HEK293 GAL4-SRC2 luciferase reporter, at 9 µM, stronger effect = higher value

SMILES	inhibition
O=C(Nc1ccccc1Cl)/C(Cl)=C(\Cl)S(=O)c1ccccc1 (stereo not given)	85.5% (active)
O=C(NCc1ccc2c(c1)OCO2)c1cc2c(s1)CS(=O)(=O)C2	13.1%
CCOC(=O)[C@]12CCCCC/C=C\1N(Cc1ccc(OC)cc1)C(=O)[C@H]2CC(=O)NCc1ccc(C)o1	-22.3%
Cc1sc2nc(SCC(=O)c3ccc(O)c(O)c3)n(Cc3ccco3)c(=O)c2c1C	8.73%
Cc1nc(=O)c(-c2ccccc2)c(C)n1-c1ccc(Br)cc1	-29.2%
Cc1cccc(Nc2nc3c(S(=O)(=O)c4ccccc4)nnn3c3ccccc23)c1C	6.13%
CCOC(=O)CNc1nc(Cl)nc(Nc2ccc(OC)cc2OC)n1	-23.9%
O=C(NCc1nnc(SCC(=O)N2CCCCCC2)o1)c1ccc(F)cc1	-14.4%
Cc1ccccc1NC(=O)c1nn(-c2ccc(F)c(F)c2)ccc1=O	1.35%
COc1cc(/C=C/C(=O)OCC(=O)Nc2cccc(Oc3ccccc3)c2)ccc1O	11.1%
Cc1ccc2nc(-c3ccc(Br)cc3)cn2c1	60.3% (active)
COC(=O)[C@]12C[C@H](CC(=O)NCc3cccc(C(F)(F)F)c3)C(=O)N(Cc3ccc4c(c3)OCO4)C1=C[C@H](COCc1ccccc1)O[C@@H]2C	4.24%
C=CCn1c(SCC(N)=O)nnc1-c1ccccc1OC	-9.59%
C=CCNC(=O)c1sc(SC)cc1-c1ccc(Cl)cc1	3.88%
Cc1cc(N2CCN(C(=O)OC(C)(C)C)C[C@H]2C)ccc1N1CCN(Cc2ccccc2)[C@H](C)C1	-2.83%
Cc1cccc(NC(=O)c2cc3c(C)nn(-c4ccccc4)c3s2)c1	0.27%
COc1ccc(S(=O)(=O)N2CCc3ccccc32)cc1C(=O)Nc1cc(S(C)(=O)=O)ccc1Cl	-10.2%
COc1ccc(S(=O)(=O)NCC(=O)NCc2cc(=O)n(C)c(=O)n2C)cc1F	-9.55%
COC(=O)C1=C(C)N(Cc2cccc(C(F)(F)F)c2)C(=NCc2cccc(C(F)(F)F)c2)NC1c1ccccc1C(F)(F)F (stereo not given)	-30.7%
Cc1noc(C)c1S(=O)(=O)N(C)C[C@H]1OCCCC[C@@H](C)Oc2ccc(NC(=O)CCCN(C)C)cc2C(=O)N([C@H](C)CO)C[C@@H]1C	-6.35%
N#CCC[C@H]1CC[C@]2(CCCN(Cc3ccc(Cl)cc3)C2)O1	7.54%
O=C(NCCC1=CCCCC1)C1CCN(S(=O)(=O)c2ccc(Cl)s2)CC1	-18.3%

SMILES	inhibition
CCOC(=O)C1C(=O)C=C(c2ccc(OC)cc2)CC1c1ccco1 (stereo not given)	-4.74%
COc1cccc(CC(=O)N2CCN(C(=O)C(=O)c3cccc(C(F)(F)F)c3)CC2)c1	7.57%
OCC[C@H]1C[C@H](O)[C@@H](O)[C@]2(CCc3ccccc3O2)O1	3.27%
Cc1sc2ncn(CC(=O)NCCCC(=O)NCc3ccc(F)cc3)c(=O)c2c1C	-10.8%
COCCn1c(C)cc(C(=O)COC(=O)CNC(=O)c2ccco2)c1C	-9.66%
COCc1[nH]nc2c1C(c1ccccc1)N(c1ccccc1)C2=O (stereo not given)	13.8%
COc1cc(C(=O)Nc2cc(C(F)(F)F)ccc2N2CCOCC2)ccc1O	-7.29%
CC(C)(C)c1ccc(Oc2ccc(N)cc2)cc1	92% (active)
COc1ccc(OC)c(CNC(=O)c2cc(=O)[nH]c3ccc(S(=O)(=O)N4CCCC4)cc23)c1	-15.1%
CC1CCC2(CC1)NC(=O)N(CC(=O)NCc1ccco1)C2=O (stereo not given)	-29.4%
O=C(NCc1ccccc1)[C@H]1CCCN1C(=O)[C@H]1CCCN1C(=O)N1CCOCC1	3.99%
CCCC(CCC(=O)OC)(C(=O)OCC)c1csc(N)n1 (stereo not given)	11%
CC(=O)C1=C(C)N(Cc2ccccc2)C(=S)NC1c1cccc(Br)c1 (stereo not given)	-0.56%
O=C(CSc1nnc(-c2ccccc2)n1Cc1ccco1)Nc1ccccc1-c1ccccc1	-16.5%
O=C1C=C(c2ccccc2)CCC1	-5.31%
CN(c1ccc(OCC(=O)OCC(=O)Nc2cccc([N+](=O)[O-])c2)cc1)S(=O)(=O)c1ccc(F)cc1	5.05%
NNC(=O)C1CC(O)CN1S(=O)(=O)c1ccc(Cl)cc1 (stereo not given)	23.4%
COc1ccc(/C=C/C(=O)NC(=S)N2CCCC(C(N)=O)C2)cc1 (stereo not given)	-8.4%
CC(CCN1CCC(C(O)(c2ccccc2)c2ccccc2)CC1)Oc1ccc(C(F)(F)F)cc1 (stereo not given)	-7.91%
COC(=O)[C@@H]1C[C@@]2(O)[C@@H](O)[C@@H](O)[C@@H](O)C[C@H]2N1Cc1ccc(C)s1	-14.3%
O=C(NC(=S)N1CCN(Cc2ccccc2)CC1)c1ccccc1	-12.4%
NS(=O)(=O)c1ccc(CCNC(=O)CN2C(=O)c3ccccc3S2(=O)=O)cc1	1.66%

SMILES	inhibition
Cc1cc(OCCCC(=O)NCCN2C(=O)S/C(=C\c3cccnc3)C2=O)ccc1Cl	-14.1%
O=S1(=O)c2c(cccc2N2CC[C@H](O)C2)O[C@@H]2CCN1C2	-22.3%
Cc1nnc(SCC(=O)N2c3ccccc3C(C)(c3ccc(Cl)cc3)CC2(C)C)s1 (stereo not given)	-11.4%
CCOC(=O)[C@]12CCCC=C1N(Cc1ccc(OC)cc1)C(=O)[C@@H]2CC(=O)NCc1cccs1	7.23%
CCC(CO)Nc1cccc2c1S(=O)(=O)N(Cc1cn(Cc3ccccc3C(F)(F)F)nn1)Cc1ccccc1O2 (stereo not given)	-19.2%
Cc1[nH]n(C(N)=S)c(=O)c1N=Nc1ccc(Cl)cc1Cl	-13.3%
CCOc1ccc(S(=O)(=O)NCCCn2ccnc2)cc1NC(C)=O	12.2%
CCOC(=O)[C@]12CCCC3=C1N(CCC3)C(=O)[C@@H](CC(=O)N1CCSCC1)C2	12.6%
CCOC(=O)C1=C(c2ccc(OC)cc2)C(=O)c2ccccc2C1=O	73.8% (active)
C=CCN1[C@@H](Cc2ccccc2)COc2cccc(N3CCSCC3)c2S1(=O)=O	10.1%
O=C(c1ccco1)N(Cc1nc2ccccc2c(=O)[nH]1)C1CCCC1	2.27%
Cc1ccccc1NC(=O)COC(=O)c1ccc(Sc2ncn[nH]2)c([N+](=O)[O-])c1	-15.7%
CCCC[C@H]1C2CC(OC(=O)NCc3ccccc3)C(C2)[C@H]2CCCCN21 (stereo not given in full)	-8.24%
COc1ccc(Nc2ncnc3ccc(Br)cc23)c(OC)c1	86.6% (active)
CCOC(=O)C1=C(CC)Nc2ccccc2N=C1N	12.5%
CN1CCCCC(NC(=O)C(C)(C)C)C1=O (stereo not given)	-8.4%
COc1ccc(NC(=O)CCCN2C(=O)C(c3ccccc3)Oc3cccnc32)cc1 (stereo not given)	2.65%
CCOc1ccc(NC(=O)COC(=O)C2CCC(=O)N2)c([N+](=O)[O-])c1 (stereo not given)	-12.2%
CC(C)(C)C(c1nc2ccccc2[nH]1)n1c(Cc2csc3ccccc23)nc2ccccc21 (stereo not given)	-15%
CCCC(=O)N1CCC1(C)C(=O)NCc1ccc(SC)cc1 (stereo not given)	-38.9%
C=CCOc1ccc(C(=O)Nc2ccccc2C(=O)N2CCCC2)cc1	-24.2%
Cc1c(C(C)c2ccccc2O)[nH]c2ccccc12 (stereo not given)	-18.6%

SMILES	inhibition
C[C@@H]1ON(C)[C@H]2C[C@H]3c4[nH]c5cccc(-c6ccc7c(c6)OCO7)c5c4CCN3C[C@@H]12	-21%
O=C(CSc1nc2ccccc2n1Cc1ccccc1)NNC(=S)Nc1ccccc1	4.68%
CCCCn1c(N)c(N(Cc2ccccc2OC)C(=O)COc2cc(C)ccc2Cl)c(=O)[nH]c1=O	-2.7%
Cc1ccc(CSc2nnc(SCC(=O)NN=Cc3cc(Br)ccc3F)s2)cc1	15%
CC(=O)Nc1ccc(NC(=O)COC(=O)C2CCC(C(C)(C)C)CC2)cc1 (stereo not given)	-24.4%
O=C(NCc1ccccn1)[C@@H]1CCCN1C(=O)[C@@H]1CCCN1C(=O)c1ccccc1	-0.2%
COc1cc(SC)ccc1C(=O)Nc1nc(C)cs1	73.4% (active)
CC(C)N1CCCCC(NC(=O)c2ccc3ccccc3c2)C1=O (stereo not given)	-10%
CC1(C)CC2CC(C)(CN2c2ncnc3ccc(Br)cc23)C1 (stereo not given)	17.4%
COC(=O)C1=C(C)N(Cc2ccc(C(F)(F)F)cc2)C(=NCc2ccc(C(F)(F)F)cc2)NC1c1cccc(Cl)c1 (stereo not given)	-4.35%
CC1(C)CC(=O)c2sc(N)nc2C1	3.79%
Cc1cc(C(=O)COC(=O)CNC(=O)c2ccc(F)cc2)c(C)n1Cc1ccco1	-4.87%
CC(C)CNc1cccc2c1S(=O)(=O)N(Cc1cn(Cc3ccc(Cl)cc3)nn1)Cc1ccccc1O2	26.6%
C[C@@H]1COc2cccc(N3CCCC3)c2S(=O)(=O)N1C	-9.18%
CN(C)S(=O)(=O)c1ccc(NC(=O)COC(=O)Cn2[nH]c(=O)c3ccccc3c2=O)cc1	10.7%
CCOC(=O)[C@]12CCCCC/C=C\1N(Cc1ccc(OC)cc1)C(=O)[C@H]2CC(=O)N1CCOCC1	8.19%
COc1ccc(C(C#N)=C2C=CC(=NO)c3ccccc32)cc1	23.7%
Cc1ccc(-n2c(SCC(=O)Nc3ccc(S(=O)(=O)Nc4nccs4)cc3)nnc2-c2ccccn2)cc1	9.13%
C/C=C/c1ccc(OCC(O)CN2CCCCCCC2)c(OC)c1 (stereo not given)	11.7%
